# Measured values from PubChem BioAssay (Tox21).
# Where “and” joins values, the source holds several entries; their conditions need not be identical. Equal values may be shown once. Results filed as inconclusive are left out. Entries that show only a call come without a potency. A structure can be active in one record and inactive in another. Calls of active or inactive are those of the source. Unless noted, calls come from the whole dose curve; as a rule, active = well fitted curve in the direction sought with a large enough effect in the repeat runs; inconclusive = weak or mixed curves; inactive = no such curve, though single readings can be large; an effect the other way counts as inactive or inconclusive.
# Tests used:
# [1] = biological target: Peroxisome proliferator-activated receptor delta (Homo sapiens) (UniProt Q03181); assay: qHTS assay to identify small molecule agonists of the peroxisome proliferator-activated receptor delta (PPARd) signaling pathway (AID 743212; calls by dose curve)
# Peroxisome proliferator-activated receptor delta (Homo sapiens), sequence (Q03181 whole entry, looked up): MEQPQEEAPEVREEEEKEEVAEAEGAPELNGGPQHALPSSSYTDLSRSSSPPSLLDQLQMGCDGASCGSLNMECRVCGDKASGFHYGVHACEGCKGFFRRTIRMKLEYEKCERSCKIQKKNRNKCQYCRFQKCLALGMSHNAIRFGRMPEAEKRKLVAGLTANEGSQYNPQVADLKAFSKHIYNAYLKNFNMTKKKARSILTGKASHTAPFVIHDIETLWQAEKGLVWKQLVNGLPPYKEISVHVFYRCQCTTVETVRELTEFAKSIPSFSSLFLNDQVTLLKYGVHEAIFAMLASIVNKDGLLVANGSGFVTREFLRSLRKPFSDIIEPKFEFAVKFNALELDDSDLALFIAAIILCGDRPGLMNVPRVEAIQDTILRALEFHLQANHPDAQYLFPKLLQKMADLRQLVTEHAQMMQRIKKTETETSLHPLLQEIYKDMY
# How it was run: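 HEK293H PPARd-bla cells; 5 h preincubation 37 C/5% CO2; compound (DMSO) 37 C; LiveBLAzer B/G FRET substrate 2 h RT; fluorescence intensity.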
# [2] = qHTS assay to identify small molecule antagonists of the peroxisome proliferator-activated receptor delta (PPARd) signaling pathway - cell viability counter screen (AID 743213); note: nearly all actives have a fitted effect of over 50% in size; note: potency is the fitted concentration of half-maximal effect
# How it was run: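 Cytotoxicity counter screen: CellTiter-Glo luminescence read 30 min after addition, in the same wells as the reporter assay. There, PPARd UAS-bla HEK293H cells (3000/well) were treated 17 h at 37 C with compound and 300 nM L165041.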
# [3] = biological target: Peroxisome proliferator-activated receptor delta (Homo sapiens) (UniProt Q03181); assay: qHTS assay to identify small molecule antagonists of the peroxisome proliferator-activated receptor delta (PPARd) signaling pathway (AID 743215; active = well fitted inhibition curve with a large enough effect in the signal ratio in the repeat runs, not every such curve was filed as active; the % refers to the signal ratio;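 note: cells stimulated with agonist L165041 at 300 nM final during compound exposure; series mostly up to about 62 µM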)
# How it was run: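 Antagonist-mode beta-lactamase reporter screen: HEK293H cells with UAS-bla under PPARd control, stimulated by 300 nM L165041 (final) alongside test compound for 17 h at 37 C, then FRET fluorescence after 2 h substrate incubation.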
# [4] = biological target: Bile acid receptor (Homo sapiens) (UniProt Q96RI1); assay: qHTS assay to identify small molecule antagonists of the farnesoid-X-receptor (FXR) signaling pathway (AID 743217; active = well fitted inhibition curve with a large enough effect in the signal ratio in the repeat runs, not every such curve was filed as active; the % refers to the signal ratio; note: potency is the fitted concentration of half-maximal effect)
# Bile acid receptor (Homo sapiens), sequence (Q96RI1 whole entry, looked up): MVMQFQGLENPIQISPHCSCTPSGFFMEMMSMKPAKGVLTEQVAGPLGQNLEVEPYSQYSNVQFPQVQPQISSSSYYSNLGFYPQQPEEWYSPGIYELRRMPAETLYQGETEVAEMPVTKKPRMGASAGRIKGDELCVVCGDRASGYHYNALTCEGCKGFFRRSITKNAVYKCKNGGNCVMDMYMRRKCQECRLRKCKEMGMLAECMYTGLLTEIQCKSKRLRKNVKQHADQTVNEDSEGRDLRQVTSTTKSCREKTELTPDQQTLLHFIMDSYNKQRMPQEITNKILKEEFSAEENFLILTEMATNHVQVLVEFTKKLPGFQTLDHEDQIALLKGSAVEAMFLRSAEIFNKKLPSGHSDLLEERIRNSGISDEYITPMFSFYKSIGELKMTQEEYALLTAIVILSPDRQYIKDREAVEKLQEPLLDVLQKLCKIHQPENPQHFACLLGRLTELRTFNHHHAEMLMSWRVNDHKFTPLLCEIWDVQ
# How it was run: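 Beta-lactamase reporter under UAS control in HEK 293T cells; compound exposure 16 h at 37 °C in the presence of chenodeoxycholic acid (50 uM final); signal from B/G FRET substrate after 2 h at room temperature.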
# [5] = qHTS assay to identify small molecule agonists of the farnesoid-X-receptor (FXR) signaling pathway - cell viability counter screen (AID 743218); note: nearly all actives have a fitted effect of over 45% in size
# How it was run: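 In GeneBLAzer FXR-UAS-bla HEK 293T cells, compounds act for 16 h at 37 C. Cell viability is then scored in the reporter wells by CellTiter-Glo, 30 min at RT, luminescence.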
# [6] = biological target: Bile acid receptor (Homo sapiens) (UniProt Q96RI1); assay: qHTS assay to identify small molecule agonists of the farnesoid-X-receptor (FXR) signaling pathway (AID 743220; active = well fitted activation curve with a large enough effect in the signal ratio in the repeat runs, not every such curve was filed as active; the % refers to the signal ratio)
# How it was run: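 Beta-lactamase reporter under UAS control in GeneBLAzer FXR HEK 293T cells (5000/well) measured with LiveBLAzer FRET substrate after 2 h at room temperature. Compound exposure lasted 16 h at 37C.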
# [7] = qHTS assay to identify small molecule antagonists of the farnesoid-X-receptor (FXR) signaling pathway - cell viability counter screen (AID 743221; active = well fitted cell-killing curve with a large enough effect in the repeat runs, not every such curve was filed as active; note: nearly all actives have a fitted effect of over 50% in size)
# How it was run: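 Multiplexed counter screen: viability of FXR-bla HEK 293T cells under agonist stimulation by chenodeoxycholic acid (50 uM, final) and test compound for 16 h at 37 C, measured by CellTiter-Glo luminescence in the reporter wells.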
# [8] = biological target: Vitamin D3 receptor (Homo sapiens) (UniProt P11473); assay: qHTS assay to identify small molecule agonists of the vitamin D receptor (VDR) signaling pathway (AID 743222; calls by dose curve)
# Vitamin D3 receptor (Homo sapiens), sequence (P11473 whole entry, looked up): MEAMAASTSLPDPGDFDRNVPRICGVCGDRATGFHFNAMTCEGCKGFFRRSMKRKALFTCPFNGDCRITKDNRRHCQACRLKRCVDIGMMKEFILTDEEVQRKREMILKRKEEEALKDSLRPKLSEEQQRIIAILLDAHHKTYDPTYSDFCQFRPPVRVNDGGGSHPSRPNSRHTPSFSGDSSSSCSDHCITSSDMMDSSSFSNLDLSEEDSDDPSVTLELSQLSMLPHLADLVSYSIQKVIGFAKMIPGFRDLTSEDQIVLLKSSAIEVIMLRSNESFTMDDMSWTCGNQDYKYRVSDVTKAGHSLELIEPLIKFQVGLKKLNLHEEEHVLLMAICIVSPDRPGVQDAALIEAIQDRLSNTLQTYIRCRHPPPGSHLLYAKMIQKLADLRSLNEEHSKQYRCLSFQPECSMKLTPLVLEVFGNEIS
# How it was run: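 Agonist activity measured in VDR-bla reporter cells. Exposure 16 h, 37C, 5% CO2; detection by B/G FRET substrate, 2 h RT.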
# [9] = biological target: Vitamin D3 receptor (Homo sapiens) (UniProt P11473); assay: qHTS assay to identify small molecule antagonists of the vitamin D receptor (VDR) signaling pathway (AID 743223; active = well fitted inhibition curve with a large enough effect in the signal ratio in the repeat runs, not every such curve was filed as active; the % refers to the signal ratio)
# How it was run: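 Cells carrying a VDR-driven beta-lactamase reporter (VDR-bla) were co-treated with compound and 3 nM final 1alpha,25-dihydroxyvitamin D3 for 16 h at 37C; reporter activity was measured as FRET substrate fluorescence after 2 h at room temperature.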
# [10] = qHTS assay to identify small molecule antagonists of the vitamin D receptor (VDR) signaling pathway - cell viability counter screen (AID 743225); note: nearly all actives have a fitted effect of over 50% in size; note: potency is the fitted concentration of half-maximal effect
# How it was run: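 HEK293T VDR-bla; cpd + 1a,25-(OH)2D3 3 nM final, 16 h 37C/5% CO2; B/G FRET substrate 2 h RT; then CellTiter-Glo 30 min RT, luminescence.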
# [11] = qHTS assay to identify small molecule agonists of the NFkB signaling pathway - cell viability counter screen (AID 1159515; calls by dose curve; note: nearly all actives have a fitted effect of over 55% in size; note: potency is the fitted concentration of half-maximal effect)
# How it was run: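 Viability in NFkB-bla ME-180 cells was measured by CellTiter-Glo luminescence, 30 min room temperature, in wells already treated 5 hr with compounds and read for reporter FRET.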
# [12] = qHTS assay to identify small molecule agonists of the endoplasmic reticulum stress response signaling pathway (AID 1159516; active = well fitted activation curve with a large enough effect in the signal ratio in the repeat runs, not every such curve was filed as active; the % refers to the signal ratio)
# How it was run: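 ER stress element reporter (bla) in HeLa. 1,500 cells/well, overnight attachment; 5 hr compound; 2 hr RT substrate; dual-emission fluorescence.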
# [13] = qHTS assay to identify small molecule agonists of the endoplasmic reticulum stress response signaling pathway - cell viability counter screen (AID 1159517; calls by dose curve;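 note: HeLa cells carrying an ER stress response element beta-lactamase reporter; series mostly up to about 61 µM; nearly all actives have a fitted effect of over 50% in size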)
# How it was run: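 HeLa cells carrying an ESRE-driven beta-lactamase reporter receive compound for 5 hr at 37 C. Cell viability is then gauged with CellTiter-Glo by luminescence, 30 min at room temperature.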
# [14] = qHTS assay to identify small molecule antagonists of the retinoid-related orphan receptor gamma (ROR-gamma) signaling pathway - cell viability counter screen (AID 1159520); note: nearly all actives have a fitted effect of over 50% in size; note: potency is the fitted concentration of half-maximal effect
# How it was run: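 Cytotoxicity was read from cellular ATP (CellTiter-Glo luminescence) after 16 hr at 37 C with 1 uM doxycycline induction. The inducer was added 2 hr after compound transfer to Tet-on ROR gamma CHO cells.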
# [15] = biological target: Nuclear receptor ROR-gamma (Homo sapiens) (UniProt P51449); assay: qHTS assay to identify small molecule antagonists of the retinoid-related orphan receptor gamma (ROR-gamma) signaling pathway (AID 1159521; note: nearly all actives have a fitted effect of over 50% in size; note: potency is the fitted concentration of half-maximal effect)
# How it was run: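 Cells were plated, rested 4 h at 37 C, exposed to compounds for 2 h, then given 1 uM final doxycycline hyclate to induce RORγ expression. After 16 h, ONE-Glo luminescence from the ROR response element reporter was measured.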
# [16] = qHTS assay to identify small molecule agonists of the AP-1 signaling pathway - cell viability counter screen (AID 1159525; calls by dose curve; note: nearly all actives have a fitted effect of over 55% in size; note: potency is the fitted concentration of half-maximal effect)
# How it was run: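 Luminescent ATP readout (Cell Titer Glo, 30 min RT), normalised to DMSO and tetra n-octyl ammonium bromide controls. Cells were ME-180 AP-1-bla in 0.5% dialyzed FBS Opti-MEM, with a 5 h, 37 °C compound exposure.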
# [17] = qHTS assay to identify small molecule agonists of the AP-1 signaling pathway (AID 1159526; calls by dose curve)
# [18] = qHTS assay to identify small molecule agonists of the vitamin D receptor (VDR) signaling pathway - cell viability counter screen (AID 743224); note: nearly all actives have a fitted effect of over 50% in size; note: potency is the fitted concentration of half-maximal effect
# How it was run: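 VDR-bla cell line, quantitative HTS format; 16 h compound incubation (37C, 5% CO2); ATP-based CellTiter-Glo luminescence measured in the reporter assay wells.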
# [19] = biological target: Retinoic acid receptor RXR-alpha (Homo sapiens) (UniProt P19793); assay: qHTS assay to identify small molecule agonists of the RXR signaling pathway (AID 1159527; calls by dose curve; note: nearly all actives have a fitted effect of over 35% in size)
# Retinoic acid receptor RXR-alpha (Homo sapiens), sequence (P19793 whole entry, looked up): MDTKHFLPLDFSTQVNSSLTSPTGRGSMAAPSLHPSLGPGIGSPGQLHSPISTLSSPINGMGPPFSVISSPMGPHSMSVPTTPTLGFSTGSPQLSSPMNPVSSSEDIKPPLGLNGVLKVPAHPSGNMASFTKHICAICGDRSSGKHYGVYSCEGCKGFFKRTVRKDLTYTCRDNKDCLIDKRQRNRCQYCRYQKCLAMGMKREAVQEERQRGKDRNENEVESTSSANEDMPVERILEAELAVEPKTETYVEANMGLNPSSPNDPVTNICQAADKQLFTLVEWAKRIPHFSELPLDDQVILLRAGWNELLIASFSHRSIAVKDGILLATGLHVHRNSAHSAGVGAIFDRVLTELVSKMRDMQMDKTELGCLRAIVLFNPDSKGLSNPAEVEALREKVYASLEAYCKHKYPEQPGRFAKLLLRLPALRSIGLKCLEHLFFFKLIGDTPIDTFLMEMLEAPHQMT
# How it was run: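 Cells plated at 2,000/well, rested 5 hr at 37 C, pin-dosed with DMSO compound solutions, incubated 16 hr, then loaded with B/G FRET substrate for 2 hr at RT before dual-emission fluorescence reading.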
# [20] = qHTS assay to identify small molecule agonists of the peroxisome proliferator-activated receptor delta (PPARd) signaling pathway - cell viability counter screen (AID 743211); note: nearly all actives have a fitted effect of over 55% in size
# How it was run: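 Counter screen for cytotoxicity run in parallel with the PPARd reporter screen. Beta-lactamase reporter HEK293H cells exposed to compounds 17 h; ATP-based CellTiter-Glo luminescence quantified viability.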
Structure (SMILES),outcome [1],Potency [2],outcome [3],Potency [4],Potency [5],outcome [6],Potency [7],outcome [8],outcome [9],Potency [10],Potency [11],Potency [12],Potency [13],Potency [14],Potency [15],Potency [16],Potency [17],Potency [18],Potency [19],Potency [20]
CC(C)[N+](C)(CCOC(=O)C1c2ccccc2Oc2ccccc21)C(C)C,inactive,inactive,inactive,inactive,inactive,inactive,inactive,inactive,inactive,inactive,inactive,inactive,inactive,inactive,inactive,inactive,inactive,–,–,–
CCC(Cc1c(I)cc(I)c(N)c1I)C(=O)O (stereo unspecified),–,inactive,–,inactive,inactive,inactive,inactive,inactive,–,inactive,inactive,inactive,inactive,inactive,inactive,inactive,–,inactive,inactive,–
CC(=O)O[C@]1(C(C)=O)CC[C@H]2[C@@H]3C=C(C)C4=CC(=O)CC[C@]4(C)[C@H]3CC[C@@]21C,–,inactive,–,–,inactive,–,inactive,–,inactive,inactive,inactive,inactive,inactive,inactive,21.7 µM (active),inactive,inactive,inactive,–,–
CCOC(=O)C(C)Oc1ccc(Oc2cnc3cc(Cl)ccc3n2)cc1 (stereo unspecified),inactive,inactive,inactive,inactive,inactive,inactive,inactive,inactive,–,inactive,inactive,inactive,inactive,inactive,inactive,inactive,inactive,–,–,–
Cc1ccc2c(c1)C(=O)OC2=O,inactive,inactive,inactive,–,inactive,–,inactive,inactive,inactive,inactive,inactive,inactive,inactive,inactive,–,inactive,inactive,inactive,inactive,–
CC(=O)Oc1ccc(C(c2ccc(OC(C)=O)cc2)c2ccccn2)cc1,inactive,inactive,inactive,–,inactive,–,–,–,inactive,inactive,546 nM (active) and 1.07 µM (active),inactive,–,inactive,inactive,109 nM (active) and 952 nM (active),–,–,inactive,–
OC[C@H]1O[C@@H]2O[C@H]3[C@H](O)[C@@H](O)[C@@H](O[C@H]4[C@H](O)[C@@H](O)[C@@H](O[C@H]5[C@H](O)[C@@H](O)[C@@H](O[C@H]6[C@H](O)[C@@H](O)[C@@H](O[C@H]7[C@H](O)[C@@H](O)[C@@H](O[C@H]1[C@H](O)[C@H]2O)O[C@@H]7CO)O[C@@H]6CO)O[C@@H]5CO)O[C@@H]4CO)O[C@@H]3CO,–,inactive,–,–,inactive,–,inactive,inactive,inactive,inactive,inactive,inactive,–,inactive,inactive,inactive,inactive,–,–,inactive
C=CCOC(=O)C(=C)C,inactive,inactive,–,–,inactive,–,inactive,inactive,inactive,inactive,inactive,inactive,–,inactive,inactive,inactive,inactive,inactive,inactive,inactive
CCc1cccc2c3c([nH]c12)C(CC)(CC(=O)O)OCC3 (stereo unspecified),–,inactive,–,inactive,inactive,inactive,inactive,inactive,inactive,inactive,inactive,inactive,–,inactive,inactive,inactive,inactive,–,inactive,inactive
C[N+](C)(C)CCO,inactive,inactive,inactive,–,inactive,–,inactive,inactive,inactive,inactive,inactive,inactive,–,inactive,inactive,inactive,inactive,–,inactive,inactive
Nc1ccc(N)c(Cl)c1,inactive,inactive,inactive,–,inactive,–,inactive,inactive,–,inactive,inactive,inactive,–,inactive,–,–,–,–,inactive,inactive
O=Cc1ccccc1C=O,inactive,24.5 µM (active) and inactive,inactive,–,inactive,–,inactive,–,–,21.9 µM (active) and inactive,inactive,inactive,–,7.7 µM (active) and inactive,17.2 µM (active) and inactive,inactive,inactive,inactive,inactive,–
Cc1cccc(Nc2ccccc2C(=O)O)c1C,–,inactive,inactive,–,inactive,–,inactive,–,–,inactive,inactive,inactive,–,inactive,inactive,inactive,inactive,–,inactive,inactive
CN1CCOCC1,–,inactive,–,–,inactive,–,inactive,inactive,inactive,inactive,inactive,inactive,–,inactive,inactive,inactive,inactive,inactive,inactive,inactive
NCCS(=O)(=O)O,–,inactive,–,–,inactive,–,inactive,inactive,inactive,inactive,inactive,inactive,–,inactive,inactive,inactive,inactive,inactive,inactive,–
CC1(C)OC(=O)NC1=O,inactive,inactive,–,inactive,inactive,inactive,inactive,inactive,inactive,inactive,inactive,inactive,–,inactive,inactive,inactive,inactive,–,inactive,inactive
CCCCCC=O,inactive,inactive,–,inactive,inactive,inactive,inactive,inactive,inactive,inactive,inactive,inactive,–,inactive,–,inactive,inactive,inactive,inactive,inactive
O=C(O)CCCCCCCCCCCC(=O)O,inactive,inactive,–,inactive,inactive,inactive,inactive,inactive,inactive,inactive,inactive,inactive,–,inactive,53.6 µM (active) and inactive,inactive,inactive,inactive,inactive,inactive
CC/C(=C(/CC)c1ccc(O)cc1)c1ccc(O)cc1,–,34.4 µM (active),–,16.8 µM (active),–,inactive,inactive,inactive,inactive,inactive,inactive,inactive,–,inactive,–,inactive,inactive,24.3 µM (active),inactive,–
O=C(O)c1ccc(O)cc1,inactive,inactive,–,inactive,inactive,inactive,inactive,–,–,inactive,inactive,inactive,–,inactive,inactive,inactive,inactive,inactive,inactive,inactive
O=C(O)c1cc(=O)[nH]c(=O)[nH]1,inactive,inactive,–,–,inactive,–,inactive,–,–,inactive,inactive,inactive,–,inactive,inactive,inactive,inactive,–,inactive,–
C/C=C/C(=O)N(CC)c1ccccc1C,–,inactive,–,–,inactive,–,inactive,inactive,inactive,inactive,inactive,inactive,–,inactive,inactive,inactive,inactive,inactive,inactive,–
